Screens deposited in PubChem BioAssay by The Scripps Research Institute Molecular Screening Center.
Hits are enriched below; roughly 3.5% of the tested compounds scored in any of these assays.
MITF primary: inhibitors of human MITF. AID 1259374. inhibition, % at 2.6 µM. 0.91% of 650,000 active. AlphaScreen MITF homodimerization, bead proximity signal; in the data active = inhibition above about 50%
Target sequence (O75030 whole entry, looked up): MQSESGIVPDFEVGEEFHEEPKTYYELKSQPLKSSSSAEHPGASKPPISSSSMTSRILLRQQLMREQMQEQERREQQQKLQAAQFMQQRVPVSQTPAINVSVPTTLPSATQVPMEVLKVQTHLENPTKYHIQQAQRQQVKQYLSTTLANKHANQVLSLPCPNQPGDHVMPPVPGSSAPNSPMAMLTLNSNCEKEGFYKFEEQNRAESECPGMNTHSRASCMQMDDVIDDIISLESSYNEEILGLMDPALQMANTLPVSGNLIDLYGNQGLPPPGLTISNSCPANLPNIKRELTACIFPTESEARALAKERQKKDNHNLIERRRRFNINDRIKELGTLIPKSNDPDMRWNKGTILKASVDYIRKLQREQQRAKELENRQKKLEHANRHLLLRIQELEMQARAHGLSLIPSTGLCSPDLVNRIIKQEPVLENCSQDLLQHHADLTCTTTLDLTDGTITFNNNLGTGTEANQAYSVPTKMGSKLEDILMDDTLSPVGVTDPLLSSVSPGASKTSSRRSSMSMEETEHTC
TEAD-YAP inh: TEAD-YAP interaction inhibition; HEK-TIYL cells, TEAD-Gal4/YAP UAS-luciferase luminescence; inhibition, % at 9.12 µM; 1.4% of 640,000 active; in the data active = inhibition above about 32%
GPR151 ag: activates the human receptor GPR151. Q8TDV0. AID 1508602. PathHunter beta-arrestin GPR151 cells, luminescence. 1% of 650,000 active. activation, % at 11.2 µM; in the data active = activation above about 4.9%
FBW7 act: activators of human E3 ligase FBW7. Q969H0. AlphaScreen FBW7–phospho-cyclin E peptide binding, activator screen. normalized activity (activation), % at 26.1 µM. 0.13% of 650,000 active; in the data active = normalized activity above about 1.9%;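 also: purified mutant Fbw7 with reduced substrate affinity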
GPR151 conf act: confirmation of human GPR151 activators; shares compounds with GPR151 ag; GPR151 PathHunter beta-arrestin cells, luminescence, 90 min; % of EA-reagent control over plate median; activation, % at 11.2 µM; 6,700 tested, under 10 active; AID 1508609;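 active = mean percent activation across replicates above the confirmation screen cutoff of 4.91%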
GPR119 ag: GPR119 activation, counter-screen for GPR151 activators; shares compounds with GPR151 ag; GPR119 PathHunter beta-arrestin cells, luminescence, 90 min; 0 = compound-well median, 100 = enzyme-acceptor control; activation, % at 11.2 µM; 0.3% of 6,700 active; AID 1508611;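 active = mean percent activation in the counterscreen above 29.09%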;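 also: counterscreen on off-target GPR119 to flag nonselective hits from the GPR151 activator screen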
Numbers stand for hits; n = inactive; x = no result given; ! = a repeat was not active.

SMILES	MITF primary	TEAD-YAP inh	GPR151 ag	FBW7 act	GPR151 conf act	GPR119 ag
CCN(CC)C(=O)Cn1c(=O)n(-c2ccccc2)c(=O)c2oc3ccccc3c21	n	n	n	n	x	x
CCOC(=O)c1c(NC(=O)c2cc3cc(Cl)ccc3oc2=O)sc(C(C)=O)c1C	n	n	8.1	n	n	n
N#Cc1ccc(/C=N/NC(=S)NCc2ccccc2)cc1	n	n	n	n	x	x
O=C(O)CC1S/C(=N\N=C2CCCCCC2)NC1=O (configuration not stated)	n	n	n	n	x	x
N=C1C(c2nc3ccccc3[nH]2)=C(O)CN1CCc1ccccc1	n	n	5.3	n	n	n
CCOC(=O)N1CCN(C(=O)Nc2ccc(Cl)cc2Cl)CC1	n	n	5.1	n	n	n
Cn1c(=O)c2c(nc(NN)n2Cc2ccccc2)n(C)c1=O	n	n	6.8	n	n	n
Cc1ccccc1N(C)C(=O)Cc1c(C(=O)O)[nH]c2ccccc12	n	n	5.5	n	n	n
Cc1ccc(-c2nc3cc(NC(=O)c4cc(Br)ccc4Cl)ccc3o2)cc1Br	n	n	6.1	n	n	n
CCC(=O)N(Cc1ccc(Cl)cc1)Cc1nc2ccccc2c(=O)[nH]1	n	n	n	n	x	x
CS(=O)(=O)N(CC(=O)N/N=C/c1ccccc1O)c1ccc(F)cc1	n	n	n	n	x	x
COC(=O)c1cccc(NC(=O)C2COc3ccccc3O2)c1 (configuration not stated)	n	n	5.0	n	n	n
Cc1nnc(SCCNCc2c(C(=O)N(C)C)nc3ccc(Cl)cn23)s1	n	n	n	n	x	x
CCCCc1ccc(NS(=O)(=O)c2ccc(OCC(=O)OC)cc2)cc1	n	n	5.2	n	n	n
CCOc1ccc(CN2CCNC(=O)C2CC(=O)NCC2(c3ccccc3)CCCC2)cc1 (configuration not stated)	n	n	8.0	n	n	n
CC1CN(c2ccc(Br)cc2)c2nc3c(c(=O)n(CC(N)=O)c(=O)n3C)n2C1 (configuration not stated)	n	n	10	n	n	n
CO[C@H]1C=CO[C@@]2(C)Oc3c(C)c(O)c4c(O)c(c(C=NN5CCN(C)CC5)c(O)c4c3C2=O)NC(=O)C(C)=CC=C[C@H](C)[C@H](O)[C@@H](C)[C@@H](O)[C@@H](C)[C@H](OC(C)=O)[C@@H]1C	n	x	6.0!	n	n	n
Cc1ccc2nc(-c3ccc(SCC(=O)O)nc3)[nH]c2c1	n	n	n	n	x	x
CC(=O)C1=C(O)C(=O)N(Cc2cccnc2)C1c1ccc(O)cc1 (configuration not stated)	n	n	5.4	n	n	n
CCOC(=O)C(C)NC(=O)CCc1nnc2ccc(N3CCC(C)CC3)nn12 (configuration not stated)	n	n	5.4	n	n	n
CCOc1ccc(-n2c(-c3ccccc3)n[nH]c2=S)cc1	n	n	n	n	x	x
NS(=O)(=O)c1ccc(NC(=S)Nc2ccc(F)cc2)cc1	n	n	n	n	x	x
O=C(c1ccccc1)c1ccccc1-n1cccc1	n	n	n	n	x	x
Cc1cc(NC(=O)CCN2CCN(C/C=C/c3ccccc3)CC2)ccc1Br	n	n	n	n	x	x
Cc1ccnc(Nc2ccc(N3CCN(C(=O)C4CCCC4)CC3)nn2)c1	n	n	5.1	n	n	n
SMILES	MITF primary	TEAD-YAP inh	GPR151 ag	FBW7 act	GPR151 conf act	GPR119 ag
CC(=O)c1cccc(S(=O)(=O)NCC(F)(F)F)c1	n	n	5.5	n	n	n
COc1cccc(C(=O)N2CCN(Cc3cccc4ccccc34)CC2)c1	n	n	n	n	x	x
COc1cc(Nc2cccc(C(=O)NCCCN3CCCC3=O)n2)cc(OC)c1OC	n	n	n	n	x	x
CCN(CC)c1ccc(/C=C2\C(=O)N(c3nc(-c4ccc(Cl)cc4)cs3)N=C2c2ccccc2)cc1	n	n	n	n	x	x
COc1ccc(-c2cc(C(F)(F)F)n3nc(C(=O)Nc4ccccc4C(F)(F)F)c(Cl)c3n2)cc1OC	n	n	6.0	n	n	n
CSc1ccc(C2C(C#N)=C(N)N(c3ncn[nH]3)C3=C2C(=O)CCC3)cc1 (configuration not stated)	n	n	n	n	x	x
CC(=O)n1ncc2c([N+](=O)[O-])cc([N+](=O)[O-])cc21	n	n	n	n	x	x
O=C(CN1C(=O)/C(=C\c2ccccc2)Oc2ccccc21)NC1CCCCC1	n	n	n	n	x	x
